# Records with an inconclusive call do not appear. Unmarked numbers belong to inactive results. Active and inactive are the calls of the source. The call rests on the fitted dose curve; in most records, active means well fitted curve in the direction sought with a large enough effect in the signal ratio (not every such curve was filed as active); inconclusive means small, poorly fitted or top-dose-only effect, or a change in a side signal; inactive means no such curve, though single readings can be large or run the other way; the % refers to the signal ratio.
# Target: Inositol monophosphatase 1 (Rattus norvegicus) (UniProt P97697)
# Sequence (P97697 whole entry, looked up): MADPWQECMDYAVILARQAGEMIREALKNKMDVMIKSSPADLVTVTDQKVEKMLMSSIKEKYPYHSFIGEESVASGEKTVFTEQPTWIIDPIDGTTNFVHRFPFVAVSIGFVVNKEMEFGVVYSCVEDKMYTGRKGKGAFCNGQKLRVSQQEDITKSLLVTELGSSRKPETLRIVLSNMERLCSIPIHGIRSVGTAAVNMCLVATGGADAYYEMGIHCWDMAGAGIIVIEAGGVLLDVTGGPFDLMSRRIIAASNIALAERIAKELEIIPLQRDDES
# Assay: Confirmation Assay for Identifying the Cell-Membrane Permeable IMPase Inhibitors
# Details: CHO-M1 cells, carbachol-stimulated IP1 accumulation, HTRF ratio; series mostly up to 41.5 µM; activity change, negative = inhibition: at the top concentration
# Description: NIH Chemical Genomics Center [NCGC] NIH Molecular Libraries Probe Production centers Network [MLPCN] MLPCN Grant: X01 MH082413-01 Assay Submitter (PI): Wei Zheng NCGC Assay Overview: Lithium has been widely used for the treatment of bipolar disorder. But lithium has a narrow therapeutic index and it can cause side effects such as thirst, weight gain, tremor, polyuria and memory problems. Although the mechanism for lithium action in treatment of bipolar disorder is still not fully understood, inhibition of inositol monophosphatase (IMPase) and the subsequent depletion of the inositol pool in living cells have been implicated as the primary therapeutic benefit of lithium therapy. Therefore, a selective IMPase inhibitor with reduced side effects might be a good drug candidate to replace lithium for the treatment of bipolar disorder. Several IMPase inhibitors have been discovered previously. However, they are not suitable for therapeutic use because of their poor cell membrane penetrability or oral bioavailability; the development of new cell-permeable IMPase inhibitors is needed. IMPase catalyzes the hydrolysis of inositol-1-phosphate (IP1) to release free inositol. Binding of an agonist to a Gq coupled GPCR results in the activation of PLC, which hydrolyzes the PIP2 to form inositol-1,4,5-trisphosphate (IP3) and diacyl glycerol (DAG). While DAG activates protein kinase C (PKC), IP3 triggers the elevation of intracellular free Ca2+. The IP3 is very rapidly inactivated by hydrolysis to IP2, IP1 and then inositol by a series of enzymes including IMPase. Free inositols are used for synthesis of PI and thus start another inositol cycle. To identify new cell-permeable IMPase inhibitors, we developed a cell-based IMPase assay in which the cytosolic IP1 is measured by a time-resolved fluorescence resonance energy transfer (TR-FRET) assay. In this assay, an IP1 specific antibody is used to detect the labeled IP1 tracer. When the cell lysate contains the elevated IP1 due to the inhibition of IMPase, the TR-FRET between the labeled antibody and IP1 tracer is disrupted resulting in a reduction in the total signal. Since the TR-FRET is used, this cell-based assay is a homogenous assay without cell wash and medium change that is suitable for assay miniaturization and HTS.
# NCGC IMPase Assay Protocol Summary A Chinese hamster ovary (CHO) cell line stably expressing the M1 receptor (CHO-M1) was obtained from ATCC and maintained in F-12 Kaighn's media (Invitrogen, Carlsbad, CA, 21127) supplemented with 10 % FBS, 100 units/ml penicillin, 100 ug/ml streptomycin and 250 ug/ml geneticin at 37C, 5% CO2 in a humidified atmosphere. Before the assay, aliquots of cells were frozen and stored at -135C. The assay was performed in 1536-well format. Data are reported for both the ratio of the two emission wavelengths, and also for the component 'donor' channel, Em2=620. Data were normalized to the controls for basal activity (DMSO only) and 100% inhibition (18.4 mM LiCl). AC50 values were determined from concentration-response data modeled with the standard Hill equation. IMPase 1536-well assay protocol: (1) Plate 4 ul/well (2000 cells) of cell suspension from frozen CHO-M1 Cells in white, tissue culture treated 1536-well plates that are cultured at 37C, 5 % CO2 for 16 to 30 hours. (2) Add 23 nl/well of compound in DMSO solution. The final titration for each compound was between 0.6 nM and 46 uM. […]
Compound,"activity change, negative = inhibition",Potency
Cc1ccc(-c2c(C(=O)Nc3ccccc3C)c(C)[nH]c(=S)c2C#N)o1,-20.4%,
O=C(NCCCn1ccnc1)c1cc(-c2ccncc2)nc2ccccc12,3.25%,
N#Cc1c(-c2ccc(Br)cc2)nc2n(c1=O)CCCS2,-12.4%,
CC(=O)C1=C(O)C(=O)N(Cc2ccco2)C1c1ccccc1F (stereo unspecified),-31.2%,
CCc1c(C)nc2c(OC)cccc2c1SCCC(=O)O,-23.6%,
N#CC1=C(N)Oc2n[nH]c(-c3ccccn3)c2C1c1c(F)cccc1Cl (stereo unspecified),22.4%,
O=C(CCC(=O)c1cccs1)NCc1cccnc1,11.4%,
CC1(C)Cc2c(ccc3ccccc23)C2=C(C(=O)N3CCCC3)C(=O)C(=O)N21,18.9%,
N#CCN1CCC(c2cc(-c3ccco3)n[nH]2)CC1,11.4%,
COc1ccc(/C=C2\CCCC3C2=NN(C(=O)c2ccco2)C3c2ccc(OC)c(OC)c2)cc1OC (stereo unspecified),-14.2% [at 198 µM],
O=P(O)(OCc1ccccc1)OCc1ccccc1,17.9%,
CC(C)(C)c1ccc(-c2nnc3sc(-c4ccccn4)nn23)cc1,-5.12% [at 198 µM],
CNC(=O)c1ccc(NC(=O)/C=C/c2cccc(F)c2)cc1,2.85%,
COc1ccc(N2CSC3=C(C#N)C(c4cccs4)CC(=O)N3C2)cc1 (stereo unspecified),-29.2%,
COc1ccc2oc(-c3ccccc3)c(C(N)=O)c2c1,6.28%,
CCOC(=O)c1cc2c(=O)n3ccccc3nc2n(Cc2ccco2)c1=NC(=O)c1cccnc1,-14.5%,
O=C(NC1CCS(=O)(=O)C1)C1C2CC3CC(C2)CC1C3 (stereo unspecified),13.9%,
COc1cccc(NC(=O)CN(C)C(C)C(=O)Nc2cc([N+](=O)[O-])ccc2Cl)c1 (stereo unspecified),33.2%,
COc1ccc(C2c3c(ncn(CCN4CCOCC4)c3=N)Oc3ccc4ccccc4c32)cc1OC (stereo unspecified),-8.46%,
[Li+],,708 µM (active)
C[N+](C)(CCCCCC[N+](C)(C)CCCN1C(=O)c2cccc3cccc(c23)C1=O)CCCN1C(=O)c2cccc3cccc(c23)C1=O,-14.1%,

# Reference: PubChem BioAssay AID2308 (National Center for Advancing Translational Sciences (NCATS), 2010)
